According to the supplement of paper PMC10849652:
About 7,900 targets were measured; listed, in parts, are those with a hit and a random draw of the rest. About 0.6% of all pairs of compound and target were hits.

Columns and labels:
Test in all cases: log2 fold change, soluble protein after heating vs DMSO (PISA); higher = thermal stabilisation; K562 cells, 10 uM, 30 min; active = over 0.2 and 3.5 SD of the protein, either way, in both replicates (recomputed)
[1] = compound: CC1=C(C=C(C=C1)NC(=O)C2=CC(=CC=C2)C(C)(C)C#N)NC3=CC4=C(C=C3)N=CN(C4=O)C
Outline: (§1)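 K562 cells at 2×10^6 cells/mL were exposed to 10 μM compound for 30 min, then aliquots were heated for 3 min across 48°C-58°C, pooled, and extracted in PBS containing 0.5% NP-40 at 4°C. The supernatant after 21,000xg for 90 min was taken as soluble protein and measured by TMTpro 16plex LC-MS/MS with channel sums equalised. Thermal stability is reported relative to control samples, with values from duplicates. Fold changes are given on a log2 scale.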

[2] = compound: CC1=C(C=C(C=C1)NC(=O)C2=CC(=CC=C2)N(C)C)NC(=O)C3=CC=C(C=C3)O
Outline: as §1

[3] = compound: CC1=CC=C(C=C1)SC2=C3C=C(SC3=CN=C2)C(=O)N
Outline: as §1

[4] = compound: CC1=NC(=CC=C1)C2=C(N=C(N2)C(C)(C)C)C3=CC4=NC=CN=C4C=C3
Outline: as §1

[5] = compound: CCCCN(Cc1ccc(C(=O)NO)cc1)C(=O)Nc1ccccc1 [Nexturastat A]
Outline: as §1

[6] = compound: CCCS(=O)(=O)Nc1ccc(F)c(C(=O)c2c[nH]c3ncc(-c4ccc(Cl)cc4)cc23)c1F [vemurafenib]
Outline: as §1

[7] = compound: CCCS(=O)(=O)Nc1ccc(F)c(C(=O)c2c[nH]c3ncc(Cl)cc23)c1F
Outline: as §1

[8] = compound: CCCc1cc(C)[nH]c(=O)c1CNC(=O)c1cc(-c2ccnc(N3CCN(C)CC3)c2)cc2c1cnn2C(C)C
Outline: as §1

[9] = compound: CCN(CC)Cc1ccc2cc(COC(=O)Nc3ccc(C(=O)NO)cc3)ccc2c1 [givinostat]
Outline: as §1

[10] = compound: CCN(CCCOc1ccc2c(Nc3cc(CC(=O)Nc4cccc(F)c4)[nH]n3)ncnc2c1)CCOP(=O)(O)O [barasertib]
Outline: as §1

Measured: log2 fold change

GALNT11 (UniProt Q8NCW6)
UniProt Q8NCW6, sequence (Q8NCW6 whole entry, looked up): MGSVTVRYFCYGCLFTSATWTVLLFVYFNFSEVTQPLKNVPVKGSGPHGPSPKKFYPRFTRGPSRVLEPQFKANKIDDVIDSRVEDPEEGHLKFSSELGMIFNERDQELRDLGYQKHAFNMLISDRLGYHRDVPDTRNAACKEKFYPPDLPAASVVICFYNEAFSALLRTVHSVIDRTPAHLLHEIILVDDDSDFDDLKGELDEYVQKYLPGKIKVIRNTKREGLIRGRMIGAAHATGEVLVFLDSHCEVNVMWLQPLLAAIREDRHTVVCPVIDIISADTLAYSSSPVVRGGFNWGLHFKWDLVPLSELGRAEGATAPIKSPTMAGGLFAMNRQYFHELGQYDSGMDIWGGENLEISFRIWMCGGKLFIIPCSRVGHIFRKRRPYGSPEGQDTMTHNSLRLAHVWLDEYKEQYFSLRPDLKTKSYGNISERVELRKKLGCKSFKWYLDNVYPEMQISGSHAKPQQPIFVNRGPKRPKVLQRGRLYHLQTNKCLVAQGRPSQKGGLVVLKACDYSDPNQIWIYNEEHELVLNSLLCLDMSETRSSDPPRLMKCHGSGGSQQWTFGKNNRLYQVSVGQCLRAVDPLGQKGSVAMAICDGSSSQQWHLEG
inactive: [1] 0.011 | [2] 0.049 | [3] -0.024 | [4] -0.041 | [5] -0.032 | [6] 0.009 | [7] -0.035 | [8] -0.002 | [9] 0.027 | [10] 0.118

FOXK1 (UniProt P85037)
UniProt P85037, sequence (P85037 whole entry, looked up): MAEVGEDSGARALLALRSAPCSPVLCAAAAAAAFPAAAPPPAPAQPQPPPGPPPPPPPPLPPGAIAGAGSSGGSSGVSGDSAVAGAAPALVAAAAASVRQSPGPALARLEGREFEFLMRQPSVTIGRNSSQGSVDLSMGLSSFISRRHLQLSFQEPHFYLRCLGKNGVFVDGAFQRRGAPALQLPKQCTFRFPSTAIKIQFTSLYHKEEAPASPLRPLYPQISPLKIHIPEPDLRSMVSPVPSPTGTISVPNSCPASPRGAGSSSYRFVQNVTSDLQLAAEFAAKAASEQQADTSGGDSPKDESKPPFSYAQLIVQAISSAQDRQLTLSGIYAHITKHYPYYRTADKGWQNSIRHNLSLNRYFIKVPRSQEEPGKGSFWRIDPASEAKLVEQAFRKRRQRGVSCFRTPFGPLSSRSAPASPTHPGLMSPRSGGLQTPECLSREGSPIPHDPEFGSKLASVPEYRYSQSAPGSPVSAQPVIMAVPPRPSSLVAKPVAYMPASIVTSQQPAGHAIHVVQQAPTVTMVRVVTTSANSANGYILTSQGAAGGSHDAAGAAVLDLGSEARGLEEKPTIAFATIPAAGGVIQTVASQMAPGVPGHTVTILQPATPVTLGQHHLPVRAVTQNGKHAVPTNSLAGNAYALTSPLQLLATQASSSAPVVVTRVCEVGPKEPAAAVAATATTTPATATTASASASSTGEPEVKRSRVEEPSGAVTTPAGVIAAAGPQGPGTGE
inactive: [1] 0.323 | [2] -0.01 | [3] -0.362 | [4] -0.063 | [5] -0.091 | [6] 0.097 | [7] 0.182 | [8] -0.129 | [9] -0.025 | [10] -0.221

FIS1 (UniProt Q9Y3D6)
UniProt Q9Y3D6, sequence (Q9Y3D6 whole entry, looked up): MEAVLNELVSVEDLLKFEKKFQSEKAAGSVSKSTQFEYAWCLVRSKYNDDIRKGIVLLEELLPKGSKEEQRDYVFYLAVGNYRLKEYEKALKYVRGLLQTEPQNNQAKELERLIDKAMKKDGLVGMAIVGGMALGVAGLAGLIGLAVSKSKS
inactive: [1] -0.024 | [2] 0.006 | [3] 0 | [4] 0 | [5] -0.018 | [6] 0.048 | [7] -0.046 | [8] -0.009 | [9] -0.014 | [10] -0.027

HOOK3 (UniProt Q86VS8)
UniProt Q86VS8, sequence (Q86VS8 whole entry, looked up): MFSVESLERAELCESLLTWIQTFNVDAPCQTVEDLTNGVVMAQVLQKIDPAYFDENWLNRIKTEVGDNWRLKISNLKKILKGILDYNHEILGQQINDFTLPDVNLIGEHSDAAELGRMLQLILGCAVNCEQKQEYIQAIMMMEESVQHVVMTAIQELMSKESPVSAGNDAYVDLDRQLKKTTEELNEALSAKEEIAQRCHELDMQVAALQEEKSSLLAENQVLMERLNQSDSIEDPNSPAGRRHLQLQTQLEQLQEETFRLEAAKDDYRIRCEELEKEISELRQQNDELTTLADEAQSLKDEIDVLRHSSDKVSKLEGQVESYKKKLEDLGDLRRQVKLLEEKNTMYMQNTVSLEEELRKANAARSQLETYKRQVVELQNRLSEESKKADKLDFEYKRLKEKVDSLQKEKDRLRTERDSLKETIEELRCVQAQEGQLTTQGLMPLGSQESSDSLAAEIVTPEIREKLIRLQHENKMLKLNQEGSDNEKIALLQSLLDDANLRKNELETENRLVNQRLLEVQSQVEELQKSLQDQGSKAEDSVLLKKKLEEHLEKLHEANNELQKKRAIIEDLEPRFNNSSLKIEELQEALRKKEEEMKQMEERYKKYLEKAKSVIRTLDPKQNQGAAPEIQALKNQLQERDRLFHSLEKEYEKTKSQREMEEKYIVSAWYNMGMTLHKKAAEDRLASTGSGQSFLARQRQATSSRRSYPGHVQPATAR
inactive: [1] -0.024 | [2] -0.023 | [3] -0.014 | [4] -0.039 | [5] 0.034 | [6] -0.014 | [7] -0.001 | [8] -0.026 | [9] 0.091 | [10] 0.008
